Data as given in PMC11006913.
Positions count from the first letter of the chain named.

Assays:
Assay in all cases: PBM; 200 nM protein, PBS
Settings in all cases: dsDNA, one strand shown
[1] = target: CRX (Homo sapiens, UniProt O43186 26-111)
[2] = target: CRX (Homo sapiens, UniProt O43186 26-111, E42D)
[3] = target: CRX (Homo sapiens, UniProt O43186 26-111, R41L)
[4] = target: PITX2 (Homo sapiens, UniProt Q99697 72-157)
[5] = target: T1, NKX2-4 (Homo sapiens, UniProt Q9H2Z4 175-261, P217L)
T1 sequence: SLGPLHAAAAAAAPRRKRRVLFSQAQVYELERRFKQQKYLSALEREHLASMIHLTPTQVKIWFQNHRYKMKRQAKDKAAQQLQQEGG

[6] = target: T2, NKX2-4 (Homo sapiens, UniProt Q9H2Z4 175-261, T231S)
T2 sequence: T1 sequence with L43P, T57S

[7] = target: PRRX1 (Homo sapiens, UniProt P54821 80-166, F113S)
Sequence of PRRX1 (Homo sapiens, UniProt P54821 80-166, F113S) (P54821 80-166 F113S): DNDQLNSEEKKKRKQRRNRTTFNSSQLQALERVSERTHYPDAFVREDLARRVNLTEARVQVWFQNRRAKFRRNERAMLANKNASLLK

[8] = target: T3, NKX2-4 (Homo sapiens, UniProt Q9H2Z4 175-261)
T3 sequence: T1 sequence with L43P

[9] = target: T4, NKX2-4 (Homo sapiens, UniProt Q9H2Z4 175-261, R246Q)
T4 sequence: T1 sequence with L43P, R72Q

[10] = target: PRRX1 (Homo sapiens, UniProt P54821 80-166)
Sequence of PRRX1 (Homo sapiens, UniProt P54821 80-166) (P54821 80-166): as the sequence (P54821 80-166 F113S) above, with S34F counted along it

[11] = target: MSX2 (Homo sapiens, UniProt P35548 130-214, R199I)
Sequence of MSX2 (Homo sapiens, UniProt P35548 130-214, R199I) (P35548 130-214 R199I): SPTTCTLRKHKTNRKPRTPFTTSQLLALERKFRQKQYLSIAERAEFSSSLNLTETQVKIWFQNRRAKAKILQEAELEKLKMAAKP

[12] = target: ALX1 (Homo sapiens, UniProt Q15699 118-204, L144V)
Sequence of ALX1 (Homo sapiens, UniProt Q15699 118-204, L144V) (Q15699 118-204 L144V): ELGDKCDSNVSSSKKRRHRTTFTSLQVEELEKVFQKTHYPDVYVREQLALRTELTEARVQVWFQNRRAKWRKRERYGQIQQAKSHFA

[13] = target: ALX1 (Homo sapiens, UniProt Q15699 118-204, L144R)
Sequence of ALX1 (Homo sapiens, UniProt Q15699 118-204, L144R) (Q15699 118-204 L144R): as the sequence (Q15699 118-204 L144V) above, with V27R counted along it

[14] = target: MSX2 (Homo sapiens, UniProt P35548 130-214)
Sequence of MSX2 (Homo sapiens, UniProt P35548 130-214) (P35548 130-214): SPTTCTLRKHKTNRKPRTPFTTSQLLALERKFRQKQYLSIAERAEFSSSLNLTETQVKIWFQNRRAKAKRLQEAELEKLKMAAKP

[15] = target: MSX2 (Homo sapiens, UniProt P35548 130-214, F161Y)
Sequence of MSX2 (Homo sapiens, UniProt P35548 130-214, F161Y) (P35548 130-214 F161Y): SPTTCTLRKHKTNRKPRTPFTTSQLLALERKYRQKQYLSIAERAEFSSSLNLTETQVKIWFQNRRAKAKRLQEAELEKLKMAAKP

[16] = target: ALX1 (Homo sapiens, UniProt Q15699 118-204)
Sequence of ALX1 (Homo sapiens, UniProt Q15699 118-204) (Q15699 118-204): as the sequence (Q15699 118-204 L144V) above, with V27L counted along it

[17] = target: HOXA2 (Homo sapiens, UniProt O43364 129-215, R185T)
Sequence of HOXA2 (Homo sapiens, UniProt O43364 129-215, R185T) (O43364 129-215 R185T): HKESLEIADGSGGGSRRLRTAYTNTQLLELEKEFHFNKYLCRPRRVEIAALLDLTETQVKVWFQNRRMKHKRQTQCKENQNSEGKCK

[18] = target: HOXA2 (Homo sapiens, UniProt O43364 129-215, R185K)
Sequence of HOXA2 (Homo sapiens, UniProt O43364 129-215, R185K) (O43364 129-215 R185K): as the sequence (O43364 129-215 R185T) above, with T57K counted along it

[19] = target: HOXA2 (Homo sapiens, UniProt O43364 129-215, Y150S)
Sequence of HOXA2 (Homo sapiens, UniProt O43364 129-215, Y150S) (O43364 129-215 Y150S): as the sequence (O43364 129-215 R185T) above, with Y22S, T57R counted along it

[20] = target: HOXA2 (Homo sapiens, UniProt O43364 129-215)
Sequence of HOXA2 (Homo sapiens, UniProt O43364 129-215) (O43364 129-215): as the sequence (O43364 129-215 R185T) above, with T57R counted along it

[21] = target: T5, NKX2-6 (Homo sapiens, UniProt A6NCS4 118-204, R150C)
T5 sequence: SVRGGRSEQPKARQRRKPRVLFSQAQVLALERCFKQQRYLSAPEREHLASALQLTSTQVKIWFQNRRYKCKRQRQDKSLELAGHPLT

Sequence of CRX (Homo sapiens, UniProt O43186 26-111) (O43186 26-111): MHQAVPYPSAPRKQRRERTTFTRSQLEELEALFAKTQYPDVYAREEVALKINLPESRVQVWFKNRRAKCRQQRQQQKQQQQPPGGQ
Sequence of CRX (Homo sapiens, UniProt O43186 26-111, R41L) (O43186 26-111 R41L): as the sequence (O43186 26-111) above, with R16L counted along it
Sequence of CRX (Homo sapiens, UniProt O43186 26-111, E42D) (O43186 26-111 E42D): as the sequence (O43186 26-111) above, with E17D counted along it

TAAGATTA
binding signal [1]: 12.8 upbm affinity estimate (log intensity, higher = more binding, comparable within an allelic series) | binding signal [2]: 12.6 upbm affinity estimate (log intensity, higher = more binding, comparable within an allelic series) | binding signal [3]: 12.4 upbm affinity estimate (log intensity, higher = more binding, comparable within an allelic series)

CTCTCTCC
binding signal [1]: 8.11 upbm affinity estimate (log intensity, higher = more binding, comparable within an allelic series) | binding signal [2]: 8.15 upbm affinity estimate (log intensity, higher = more binding, comparable within an allelic series) | binding signal [3]: 8.3 upbm affinity estimate (log intensity, higher = more binding, comparable within an allelic series)

AGATTATA
binding signal [1]: 12.9 upbm affinity estimate (log intensity, higher = more binding, comparable within an allelic series) | binding signal [2]: 12.8 upbm affinity estimate (log intensity, higher = more binding, comparable within an allelic series) | binding signal [3]: 12.8 upbm affinity estimate (log intensity, higher = more binding, comparable within an allelic series)

CGCGGCAG
binding signal [1]: 8.09 upbm affinity estimate (log intensity, higher = more binding, comparable within an allelic series) | binding signal [2]: 8.17 upbm affinity estimate (log intensity, higher = more binding, comparable within an allelic series) | binding signal [3]: 8.17 upbm affinity estimate (log intensity, higher = more binding, comparable within an allelic series)

CCGTCGCG
binding signal [1]: 8.16 upbm affinity estimate (log intensity, higher = more binding, comparable within an allelic series) | binding signal [2]: 8.11 upbm affinity estimate (log intensity, higher = more binding, comparable within an allelic series) | binding signal [3]: 8.14 upbm affinity estimate (log intensity, higher = more binding, comparable within an allelic series)

CTGGTCGA
binding signal [1]: 8.44 upbm affinity estimate (log intensity, higher = more binding, comparable within an allelic series) | binding signal [2]: 8.35 upbm affinity estimate (log intensity, higher = more binding, comparable within an allelic series) | binding signal [3]: 8.29 upbm affinity estimate (log intensity, higher = more binding, comparable within an allelic series)

GTAATCCA
binding signal [1]: 12.9 upbm affinity estimate (log intensity, higher = more binding, comparable within an allelic series) | binding signal [4]: 12.9 upbm affinity estimate (log intensity, higher = more binding, comparable within an allelic series) | binding signal [3]: 12.7 upbm affinity estimate (log intensity, higher = more binding, comparable within an allelic series)

AGCACCAG
binding signal [1]: 8.33 upbm affinity estimate (log intensity, higher = more binding, comparable within an allelic series) | binding signal [2]: 8.39 upbm affinity estimate (log intensity, higher = more binding, comparable within an allelic series) | binding signal [3]: 8.39 upbm affinity estimate (log intensity, higher = more binding, comparable within an allelic series)

GGAGACCC
binding signal [1]: 8.12 upbm affinity estimate (log intensity, higher = more binding, comparable within an allelic series) | binding signal [2]: 8.25 upbm affinity estimate (log intensity, higher = more binding, comparable within an allelic series) | binding signal [3]: 8.36 upbm affinity estimate (log intensity, higher = more binding, comparable within an allelic series)

CGAGCTAG
binding signal [5]: 9.46 upbm affinity estimate (log intensity, higher = more binding, comparable within an allelic series) | binding signal [6]: 9.32 upbm affinity estimate (log intensity, higher = more binding, comparable within an allelic series) | binding signal [7]: 9.63 upbm affinity estimate (log intensity, higher = more binding, comparable within an allelic series) | binding signal [8]: 9.31 upbm affinity estimate (log intensity, higher = more binding, comparable within an allelic series) | binding signal [9]: 9.21 upbm affinity estimate (log intensity, higher = more binding, comparable within an allelic series) | binding signal [10]: 9.54 upbm affinity estimate (log intensity, higher = more binding, comparable within an allelic series)

ACCCCTGG
binding signal [5]: 9.8 upbm affinity estimate (log intensity, higher = more binding, comparable within an allelic series) | binding signal [6]: 9.68 upbm affinity estimate (log intensity, higher = more binding, comparable within an allelic series) | binding signal [8]: 9.75 upbm affinity estimate (log intensity, higher = more binding, comparable within an allelic series) | binding signal [11]: 9.54 upbm affinity estimate (log intensity, higher = more binding, comparable within an allelic series) | binding signal [12]: 6.31 upbm affinity estimate (log intensity, higher = more binding, comparable within an allelic series) | binding signal [13]: 6.38 upbm affinity estimate (log intensity, higher = more binding, comparable within an allelic series) | binding signal [14]: 9.55 upbm affinity estimate (log intensity, higher = more binding, comparable within an allelic series) | binding signal [9]: 9.71 upbm affinity estimate (log intensity, higher = more binding, comparable within an allelic series) | binding signal [15]: 9.58 upbm affinity estimate (log intensity, higher = more binding, comparable within an allelic series) | binding signal [16]: 6.28 upbm affinity estimate (log intensity, higher = more binding, comparable within an allelic series)

GCGTGCCC
binding signal [5]: 9.72 upbm affinity estimate (log intensity, higher = more binding, comparable within an allelic series) | binding signal [6]: 9.7 upbm affinity estimate (log intensity, higher = more binding, comparable within an allelic series) | binding signal [8]: 9.77 upbm affinity estimate (log intensity, higher = more binding, comparable within an allelic series) | binding signal [17]: 7.23 upbm affinity estimate (log intensity, higher = more binding, comparable within an allelic series) | binding signal [18]: 10.3 upbm affinity estimate (log intensity, higher = more binding, comparable within an allelic series) | binding signal [9]: 9.73 upbm affinity estimate (log intensity, higher = more binding, comparable within an allelic series) | binding signal [19]: 10.3 upbm affinity estimate (log intensity, higher = more binding, comparable within an allelic series) | binding signal [20]: 7.4 upbm affinity estimate (log intensity, higher = more binding, comparable within an allelic series)

CAAGTGCA
binding signal [5]: 12.1 upbm affinity estimate (log intensity, higher = more binding, comparable within an allelic series) | binding signal [6]: 12.5 upbm affinity estimate (log intensity, higher = more binding, comparable within an allelic series) | binding signal [8]: 12 upbm affinity estimate (log intensity, higher = more binding, comparable within an allelic series) | binding signal [21]: 11.4 upbm affinity estimate (log intensity, higher = more binding, comparable within an allelic series) | binding signal [9]: 12.7 upbm affinity estimate (log intensity, higher = more binding, comparable within an allelic series)

AGCTCGCG
binding signal [5]: 9.6 upbm affinity estimate (log intensity, higher = more binding, comparable within an allelic series) | binding signal [6]: 9.58 upbm affinity estimate (log intensity, higher = more binding, comparable within an allelic series) | binding signal [8]: 9.62 upbm affinity estimate (log intensity, higher = more binding, comparable within an allelic series) | binding signal [9]: 9.63 upbm affinity estimate (log intensity, higher = more binding, comparable within an allelic series)

CCAGAGAC
binding signal [5]: 9.71 upbm affinity estimate (log intensity, higher = more binding, comparable within an allelic series) | binding signal [6]: 9.67 upbm affinity estimate (log intensity, higher = more binding, comparable within an allelic series) | binding signal [8]: 9.71 upbm affinity estimate (log intensity, higher = more binding, comparable within an allelic series) | binding signal [9]: 9.63 upbm affinity estimate (log intensity, higher = more binding, comparable within an allelic series)

ACCCTTAC
binding signal [5]: 11.5 upbm affinity estimate (log intensity, higher = more binding, comparable within an allelic series) | binding signal [6]: 11.7 upbm affinity estimate (log intensity, higher = more binding, comparable within an allelic series) | binding signal [8]: 11.4 upbm affinity estimate (log intensity, higher = more binding, comparable within an allelic series)

CCCACTCA
binding signal [5]: 12.4 upbm affinity estimate (log intensity, higher = more binding, comparable within an allelic series) | binding signal [6]: 12.7 upbm affinity estimate (log intensity, higher = more binding, comparable within an allelic series) | binding signal [8]: 12.2 upbm affinity estimate (log intensity, higher = more binding, comparable within an allelic series) | binding signal [21]: 11.3 upbm affinity estimate (log intensity, higher = more binding, comparable within an allelic series) | binding signal [9]: 12.6 upbm affinity estimate (log intensity, higher = more binding, comparable within an allelic series)
